# Test results from PubChem BioAssay (NCATS).
# Records with an inconclusive call do not appear. Where a call stands in place of a potency, no number is given. Active and inactive are the calls of the source. Unless noted, calls follow the shape of the dose curve; as a rule, active = well fitted curve in the direction sought with a large enough effect in the repeat runs; inconclusive = weak or mixed curves; inactive = no such curve, though single readings can be large; an effect the other way counts as inactive or inconclusive.
# Experiments:
# [1] = A High-Content qHTS Against Drug Library for the Identification of Small Molecules that Inhibit DYT1 Early Onset Primary Dystonia-Associated Cell Pathology (AID 1645839; calls by dose curve)
# In short: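 High-content imaging quantified EGFP-TorsinA mislocalization in HEK293-derived cells inducibly expressing DYT1 mutant torsinA, after 48 h exposure to compound given together with tetracycline induction. Cell count served as a toxicity channel alongside %pathology.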
# [2] = biological target: Cytochrome P450 2D6 (Homo sapiens) (UniProt P10635); experiment: Cytochrome P450 family 2 subfamily D member 6 (CYP2D6) small molecule antagonists: luciferase biochemical (cell-free) qHTS assay (AID 1645840); also: nearly all actives have a fitted effect of over 55% in size; also: potency is read from the fitted curve at half-maximal effect
# In short: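 P450-Glo CYP2D6 system: proluciferin substrate converted by enzyme to luciferin, read by luminescence proportional to activity. Enzyme-substrate mix with compound 10 min at room temperature, then NADPH regeneration 1 h before detection reagent.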
# [3] = biological target: Cytochrome P450 3A4 (Homo sapiens) (UniProt P08684); experiment: Cytochrome P450 family 3 subfamily A member 4 (CYP3A4) small molecule antagonists: luciferase qHTS assay (AID 1645841); also: nearly all actives have a fitted effect of over 45% in size
# In short: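 Luminescent CYP3A4 activity readout: compounds plus enzyme-substrate mix 10 min at room temperature, reaction started with NADPH regenerating system for 1 h, stopped with detection reagent, read after 20 min. Ketoconazole served as control.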
# [4] = biological target: Cytochrome P450 2C9 (Homo sapiens) (UniProt P11712); experiment: Cytochrome P450 family 2 subfamily C member 9 (CYP2C9) small molecule antagonists: luciferase biochemical (cell-free) qHTS assay (AID 1645842); also: nearly all actives have a fitted effect of over 55% in size; also: potency is read from the fitted curve at half-maximal effect
# In short: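 P450-Glo CYP2C9 system: proluciferin substrate with enzyme in mix containing 0.4% BSA, 10 min at room temperature, then NADPH regeneration solution added and incubated 1 h at 37C. Detection reagent stopped reaction; luminescence read after 20 min as RLU.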
# [5] = Primary qHTS for small molecule stabilizers of the endoplasmic reticulum resident proteome: Secreted ER Calcium Modulated Protein (SERCaMP) assay (AID 1508630; active = well fitted curve in the direction sought with a large enough effect; an effect the other way counts as inactive or inconclusive)
# In short: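 The SH-SY5Y reporter protocol was run at 3 concentrations up to 38.3 uM (primary) or 11 concentrations (follow-up): 16 h compound, 100 nM thapsigargin for 4 h, then extracellular luciferase luminescence.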
# [6] = Cytotoxicity counterscreen for inhibitors of SARS-CoV-2 cell entry (AID 1645845; calls by dose curve; also: nearly all actives have a fitted effect of over 50% in size)
# In short: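 ATP-content luminescence (ATPLite 1step, 15 min RT) read after 48 h compound exposure of Expi293F cells stably expressing human ACE2; normalized to cells-only wells and media-only wells.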
# [7] = Primary qHTS to identify inhibitors of SARS-CoV-2 cell entry (AID 1645846; calls by dose curve; also: nearly all actives have a fitted effect of over 45% in size; also: potency is read from the fitted curve at half-maximal effect); details: activity change, negative = inhibition: at 57.1 µM (top of the series) unless noted
# In short: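 Inhibition of spike-mediated entry was scored in human ACE2-transfected Expi293F cells. Particles were MLV-pseudotyped with Wuhan-Hu-1 S carrying a 19-aa C-terminal deletion; signal was luciferase after two days, scaled between spike PP and fusion-protein-free PP.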
# [8] = Confirmatory qHTS to identify inhibitors of SARS-CoV-2 cell entry (AID 1645844; calls by dose curve; also: potency is read from the fitted curve at half-maximal effect; nearly all actives have a fitted effect of over 45% in size)
# In short: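 Luminescence entry read-out after 48 h: spike-pseudotyped MLV particles (Wuhan-Hu-1, 19-aa C-terminal truncation) added to compound-pretreated (1 h) HEK293-ACE2 cells; Data were normalised to bald PP and spike PP wells.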
# [9] = VSVG counterscreen qHTS to identify inhibitors of SARS-CoV-2 cell entry (AID 1645847; calls by dose curve; also: potency is read from the fitted curve at half-maximal effect; nearly all actives have a fitted effect of over 65% in size)
# In short: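 Luminescence from a luciferase reporter, normalised to bald particle and VSV-G pseudotyped particle wells, is the read-out. Cells are HEK293 expressing human ACE2, exposed to compound 1 h before a 48 h particle infection at 37 °C.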
# Cytochrome P450 2C9 (Homo sapiens), sequence (P11712 whole entry, looked up): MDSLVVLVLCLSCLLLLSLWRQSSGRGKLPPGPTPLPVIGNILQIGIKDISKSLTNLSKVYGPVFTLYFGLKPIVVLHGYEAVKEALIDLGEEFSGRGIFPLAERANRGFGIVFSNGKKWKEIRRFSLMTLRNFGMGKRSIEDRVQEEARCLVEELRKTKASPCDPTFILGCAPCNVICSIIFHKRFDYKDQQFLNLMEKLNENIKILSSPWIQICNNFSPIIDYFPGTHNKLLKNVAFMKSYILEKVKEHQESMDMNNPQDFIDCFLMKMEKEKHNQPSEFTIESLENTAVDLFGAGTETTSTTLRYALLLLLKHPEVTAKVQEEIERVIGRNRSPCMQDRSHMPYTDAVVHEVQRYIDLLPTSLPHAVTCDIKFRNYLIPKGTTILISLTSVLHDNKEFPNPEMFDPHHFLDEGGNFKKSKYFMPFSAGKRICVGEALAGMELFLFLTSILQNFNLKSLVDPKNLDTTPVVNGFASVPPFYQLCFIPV
# Cytochrome P450 2D6 (Homo sapiens), sequence (P10635 whole entry, looked up): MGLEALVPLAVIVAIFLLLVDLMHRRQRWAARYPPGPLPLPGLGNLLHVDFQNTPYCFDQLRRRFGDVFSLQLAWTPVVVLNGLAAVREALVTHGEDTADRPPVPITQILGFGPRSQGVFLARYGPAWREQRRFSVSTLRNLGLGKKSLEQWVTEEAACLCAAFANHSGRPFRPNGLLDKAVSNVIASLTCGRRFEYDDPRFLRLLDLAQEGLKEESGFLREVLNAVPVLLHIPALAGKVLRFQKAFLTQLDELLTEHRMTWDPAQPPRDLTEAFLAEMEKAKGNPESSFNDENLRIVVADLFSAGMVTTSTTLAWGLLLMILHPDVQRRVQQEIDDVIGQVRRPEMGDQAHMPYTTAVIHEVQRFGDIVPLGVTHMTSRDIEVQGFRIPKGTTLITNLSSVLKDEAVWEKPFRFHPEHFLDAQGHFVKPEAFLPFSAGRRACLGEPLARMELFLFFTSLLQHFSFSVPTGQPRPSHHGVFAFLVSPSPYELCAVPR
# Cytochrome P450 3A4 (Homo sapiens), sequence (P08684 whole entry, looked up): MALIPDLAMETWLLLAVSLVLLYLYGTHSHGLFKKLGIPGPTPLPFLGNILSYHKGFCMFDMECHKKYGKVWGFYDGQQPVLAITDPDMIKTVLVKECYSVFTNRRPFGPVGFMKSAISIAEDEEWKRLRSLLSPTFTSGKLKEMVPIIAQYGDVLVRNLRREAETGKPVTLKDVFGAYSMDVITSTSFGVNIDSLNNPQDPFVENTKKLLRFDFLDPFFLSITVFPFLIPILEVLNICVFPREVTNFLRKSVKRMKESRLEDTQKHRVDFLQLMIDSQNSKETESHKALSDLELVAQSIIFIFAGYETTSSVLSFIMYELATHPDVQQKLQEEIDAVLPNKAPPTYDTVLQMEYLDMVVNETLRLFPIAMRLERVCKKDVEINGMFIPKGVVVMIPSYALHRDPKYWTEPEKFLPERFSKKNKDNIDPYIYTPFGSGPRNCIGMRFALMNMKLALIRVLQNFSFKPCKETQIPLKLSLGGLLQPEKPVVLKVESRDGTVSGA
smiles,measurement,setting,value
Clc1ccccc1N1CCNCC1,outcome,[1],inactive
same,Potency,[2],13.8 µM (active)
same,Potency,[3],inactive
same,Potency,[4],inactive
COc1ccc2c(c1OC)C(=O)O[C@H]2[C@@H]1c2cc3c(cc2CCN1C)OCO3,Potency,[5],inactive
same,Potency,[4],4.9 µM (active)
same,Potency,[6],inactive
same,Potency,[7],inactive
CC(=O)NC1CCSC1=O (stereo not given),outcome,[1],inactive
same,Potency,[2],inactive
O=C(Nc1ccc(Br)cc1)c1cc(Br)cc(Br)c1O,Potency,[5],inactive
same,Potency,[4],3.47 µM (active)
CCN[C@@H](C)Cc1ccccc1,outcome,[1],inactive
same,Potency,[2],6.28 µM (active)
same,Potency,[4],inactive
CC(=O)C1CCOC1=O (stereo not given),outcome,[1],inactive
same,Potency,[2],inactive
same,Potency,[4],inactive
COc1cc(CC(C)N)cc(OC)c1OC (stereo not given),outcome,[1],inactive
same,Potency,[2],30.6 µM (active)
same,Potency,[4],inactive
CC(=O)OCC1=C(C(=O)O)N2C(=O)[C@@H](N)[C@H]2SC1,outcome,[1],inactive
same,Potency,[2],5.35 µM (active)
same,Potency,[4],inactive
COc1cc(OC)c(OC)cc1C=O,outcome,[1],inactive
same,Potency,[2],inactive
same,Potency,[4],inactive
CC(C)(C)NCC(O)c1cc(Cl)c(N)c(C(F)(F)F)c1 (stereo not given),Potency,[5],inactive
same,Potency,[2],15.5 µM (active)
same,Potency,[4],inactive
same,Potency,[6],inactive
C=CCC1([C@H](C)CCC)C(=O)NC(=O)NC1=O,outcome,[1],inactive
same,Potency,[2],inactive
same,Potency,[4],inactive
CC(C)NC(C)C,outcome,[1],inactive
same,Potency,[2],inactive
same,Potency,[4],inactive
same,Potency,[7],inactive
O=[N+]([O-])O[C@H]1CO[C@H]2[C@@H]1OC[C@H]2O[N+](=O)[O-],outcome,[1],inactive
same,Potency,[2],inactive
same,Potency,[3],inactive
same,Potency,[4],inactive
same,Potency,[6],inactive
same,"activity change, negative = inhibition",[7],-33.3%
CC[N+]1(CC)CCC(OC(=O)C(O)(c2ccccc2)c2ccccc2)C1 (stereo not given),outcome,[1],inactive
same,Potency,[2],12.9 µM (active)
same,Potency,[4],inactive
COc1cccc(C(=O)CCN[C@@H](C)[C@H](O)c2ccccc2)c1,Potency,[5],inactive
same,Potency,[2],1.55 µM (active)
same,Potency,[4],30.9 µM (active)
same,Potency,[6],inactive
C[C@H]1[C@@H]2Cc3ccc(O)cc3[C@@]1(C)CCN2C,outcome,[1],inactive
same,Potency,[2],107 µM (active)
same,Potency,[4],inactive
CC(Cc1ccccc1)NCCn1cnc2c1c(=O)n(C)c(=O)n2C (stereo not given),outcome,[1],inactive
same,Potency,[2],7.01 µM (active)
same,Potency,[4],inactive
CC(C)(N)Cc1ccccc1Cl,outcome,[1],inactive
same,Potency,[2],13.8 µM (active)
same,Potency,[4],inactive
c1ccc(N2CCNCC2)cc1,outcome,[1],inactive
same,Potency,[2],inactive
same,Potency,[4],inactive
O=C(O)c1ccc(=O)[nH]c1,outcome,[1],inactive
same,Potency,[2],inactive
same,Potency,[4],inactive
c1ccc(CN2CCNCC2)cc1,outcome,[1],inactive
same,Potency,[2],30.6 µM (active)
same,Potency,[4],inactive
CCC1(CC)C(=O)C=CNC1=O,outcome,[1],inactive
same,Potency,[2],inactive
C[C@](O)(CS(=O)(=O)c1ccc(F)cc1)C(=O)Nc1ccc(C#N)c(C(F)(F)F)c1,Potency,[5],inactive
same,Potency,[6],inactive
same,"activity change, negative = inhibition",[7],-4.4%
CN1CC[C@]23c4c5ccc(O)c4O[C@H]2[C@@H](O)C=C[C@H]3[C@H]1C5,outcome,[1],inactive
NC(=O)CS(=O)C(c1ccccc1)c1ccccc1 (stereo not given),outcome,[1],inactive
same,Potency,[4],inactive
COc1ccc2c3c1O[C@H]1[C@H](O)CC[C@H]4[C@@H](C2)N(C)CC[C@@]341,outcome,[1],inactive
same,Potency,[2],inactive
same,Potency,[4],inactive
Clc1cccc(SC2CCNCC2)n1,outcome,[1],inactive
CNCC(=O)c1ccc(O)c(O)c1,outcome,[1],inactive
same,Potency,[2],inactive
same,Potency,[4],inactive
Oc1ccc(Cl)cc1,outcome,[1],inactive
same,Potency,[2],inactive
same,Potency,[4],inactive
same,Potency,[6],inactive
same,"activity change, negative = inhibition",[7],-1.58%
C[C@]12CC[C@H]3[C@@H](CC[C@@]45O[C@H]4C(O)=C(C#N)C[C@]35C)[C@H]1CC[C@H]2O,outcome,[1],inactive
same,Potency,[2],inactive
same,Potency,[4],inactive
same,Potency,[6],inactive
same,"activity change, negative = inhibition",[7],-26.2%
C=CCC1(C(C)CC)C(=O)NC(=O)NC1=O (stereo not given),outcome,[1],inactive
same,Potency,[4],inactive
same,Potency,[6],inactive
same,"activity change, negative = inhibition",[7],-17.9%
C[C@H](N)C(=O)c1ccccc1,outcome,[1],inactive
same,Potency,[2],42.2 µM (active)
Nc1ccccc1C(=O)O,outcome,[1],inactive
same,Potency,[2],inactive
same,Potency,[4],inactive
C#CC(O)(C=CCl)CC (stereo not given),outcome,[1],inactive
same,Potency,[2],inactive
same,Potency,[4],inactive
same,Potency,[6],inactive
O=c1c(C2CC(c3ccc(-c4ccc(Br)cc4)cc3)Cc3ccccc32)c(O)sc2ccccc12 (stereo not given),Potency,[5],inactive
same,Potency,[2],inactive
same,Potency,[4],9.77 µM (active)
same,Potency,[7],14.1 µM (active)
Oc1ccc(Cl)c2cccnc12,Potency,[8],2.71 µM (active)
same,Potency,[9],3.04 µM (active)
CCOc1ccc2nc3cc(N)ccc3c(N)c2c1,Potency,[8],24.1 µM (active)
same,Potency,[9],21.5 µM (active)
CNCCC=C1c2ccccc2CCc2ccccc21,Potency,[8],21.5 µM (active)
same,Potency,[6],inactive
CCOP(=S)(OCC)Oc1ccc2c(C)c(Cl)c(=O)oc2c1,Potency,[2],15.5 µM (active)
same,Potency,[4],6.92 µM (active)
same,"activity change, negative = inhibition",[7],69.2%
Cc1ccc(Nc2nccc(N(C)c3ccc4c(C)n(C)nc4c3)n2)cc1S(N)(=O)=O,Potency,[8],21.5 µM (active)
same,Potency,[9],12.1 µM (active)
CC(C)OC(=O)OCOP(=O)(CO[C@H](C)Cn1cnc2c(N)ncnc21)OCOC(=O)OC(C)C,Potency,[8],0.0152 µM (active)
same,Potency,[6],inactive
same,Potency,[9],0.0192 µM (active)
